# According to PubChem BioAssay AID620 (Sanford-Burnham Center for Chemical Genomics, 2007):
# The whole screen tested about 87,000 compounds, of which about 360 (0.41%) were called active. No stated cut-off is given here; in the data, active means cytotoxicity above about 50%; inactive means the rest. This excerpt belongs to a sample that is enriched for actives.
# Assay: HT1080 cell viability loss – fluorescence readout (AID 620);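 further: cells exposed to compound overnight then 4 h with Alamar Blue; 0% = vehicle DMSO and 100% = killing control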
# Conditions: at 10 µM, hits give high values
row,SMILES,cytotoxicity
1,CSc1nc(NCC(C)C)nc(N2CCOCC2)n1,1% (inactive)
2,COc1ccc(C2=Nn3c(nnc3-c3ccncc3)SC2)cc1,-6.8% (inactive)
3,COc1ccc(NS(=O)(=O)c2cc(C)ccc2NC(=O)c2cc(C)oc2C)cc1,67.9% (active)
4,CCN1CCN(Cc2nc3c(c(=O)[nH]c(=O)n3C)n2Cc2ccccc2Cl)CC1,4.2% (inactive)
5,COc1ccc(C(=O)N2CCN(C(=O)c3cc(OC)c(OC)c(OC)c3)CC2)cc1,-0.7% (inactive)
6,CC1=CC(C)(C)N(S(=O)(=O)c2ccc(F)cc2)c2ccccc21,34.7% (inactive)
7,CCN(CC)C(=O)CN(C#N)c1nc(NC(C)C)nc(NC(C)C)n1,-2% (inactive)
8,CCOC(=O)c1c(C)sc2c1N(C(C)=O)c1cc(Cl)ccc1S2,17.6% (inactive)
9,CC(C)(C)c1nc(CN2CCOCC2)ccc1O,-2.2% (inactive)
10,Oc1ccc(Nc2nc(-c3ccc(O)cc3)cs2)cc1,2.8% (inactive)
11,COc1cccc(C2=NOC(C(=O)NCc3cccs3)C2)c1 (configuration not stated),-1.8% (inactive)
12,CC(=O)N(Cc1ccc(F)cc1)C1=C(NCc2ccccc2)C(=O)c2ccccc2C1=O,92.6% (active)
13,Cc1ccc(NC2=NCC(=O)N2Cc2ccccc2)c(C)c1,-14.9% (inactive)
14,COc1ccc2cc(C(c3nnnn3Cc3ccccc3)N3CCCCCC3)c(=O)[nH]c2c1 (configuration not stated),17.3% (inactive)
15,Cc1cc(C(=O)CNCc2ccco2)c(C)n1-c1ccc(F)cc1,2.4% (inactive)
16,Cc1nc2ccc(C(=O)c3ccccc3)cc2[nH]1,-6.6% (inactive)
17,CCOC(=O)c1ccc(NC(=O)c2c(C)[nH]c(C(=O)OCC)c2C)cc1,5.5% (inactive)
18,CCc1cc(C)c(O)c(CC)n1,-4.2% (inactive)
19,O=C1CC(c2ccc3c(c2)OCO3)c2cc3c(cc2N1)OCCO3 (configuration not stated),8.1% (inactive)
20,CCOc1ccc2nc3sc(C(=O)N4CCN(C)CC4)c(N)c3cc2c1,-19.5% (inactive)
21,CN1CCN(Cc2cc(COCc3ccccc3)c3cccnc3c2O)CC1,43.1% (inactive)
22,Cc1ccc(C)c(N2CCN(C(=O)c3ccc(CS(=O)(=O)c4ccccc4C)o3)CC2)c1,34% (inactive)
23,O=C(Nc1ccc(CN2CCOCC2)cc1)c1cc2ccccc2o1,8.9% (inactive)
24,Oc1ccc(CN2CCc3ccccc3C2)c2cccnc12,33.5% (inactive)
25,O=C(Nc1ccc(NC(=O)C2CCCCC2)nc1)c1ccco1,-0.2% (inactive)

row,SMILES,cytotoxicity
1,CC(=O)NC1=NN(C(C)=O)C2(CCCCC2)S1,0.7% (inactive)
2,COCCNC(=O)C(c1cccs1)N(C(=O)Cn1nnc2ccccc21)c1ccccc1 (configuration not stated),2.1% (inactive)
3,c1ccc(OCCOCCN2CCOCC2)cc1,-2.8% (inactive)
4,CCn1c(=O)n(CC)c2cc(S(=O)(=O)N3CCC(c4ccccc4)CC3)ccc21,-6.5% (inactive)
5,CN1Cc2cc(C(=O)c3cc(Cl)cc(CSc4ncccn4)c3O)cnc2NC1=O,70.1% (active)
6,CCOc1ccccc1OCCCC(=O)Nc1ccc(OC)nc1,2.4% (inactive)
7,Nc1ccc2nc(-c3ccccn3)[nH]c2c1,18.5% (inactive)
8,COC(=O)c1ccc(OC(=O)c2ccc(OCc3c(C)noc3C)c(OC)c2)cc1,-2% (inactive)
9,CCOc1ccc(OCC)c(NC(=O)CN(C)S(=O)(=O)c2cnc[nH]2)c1,11.3% (inactive)
10,CCN(CC)c1ccc(NC(=O)c2cccc(OC)c2)c(C)c1,16.9% (inactive)
11,O=C(C1CCCN(Cc2cccc(F)c2)C1)N1CCCCC1 (configuration not stated),14.1% (inactive)
12,Cc1c(C(=O)OC2CCCC2)[nH]c2c1C(=O)CC(c1ccco1)C2 (configuration not stated),64.9% (active)
13,O=C(c1cnn2cccnc12)N1CCN(c2ccccc2)CC1,6.5% (inactive)
14,Nc1c(C(=O)NCc2ccc3c(c2)OCO3)c2nc3ccccc3nc2n1CCCN1CCOCC1,52.9% (active)
15,COc1ccc2c(c1)c(=O)oc1cc(OCC(=O)N3CCCC(C)C3)ccc12 (configuration not stated),-1.8% (inactive)
16,COC(=O)CNC(=O)[C@@]1(C)C=C[C@@H](Cc2ccccc2)N1C(=O)OC,89.9% (active)
17,Cn1c(-c2sc(=S)n(-c3ccccc3)c2N)nc2ccccc21,-7.2% (inactive)
18,C=CCn1c(N2C(=O)CC(Cc3ccccc3)C2=O)nc2ccccc21 (configuration not stated),5.8% (inactive)
19,O=C1C(Cl)=C(Nc2ccccc2O)C(=O)N1c1ccccc1,-3.8% (inactive)
20,CN(C)c1ccc(C(=O)c2ccc(N(C)C)c3ccccc23)cc1,69.6% (active)
21,CSCCOC(=O)c1[nH]c2c(c1C)C(=O)CC(c1ccco1)C2 (configuration not stated),62.4% (active)
22,CCCCCCc1ccc(-c2ncc(N)cn2)cc1,97.1% (active)
23,N#CC1C(C#N)N2CCCN2C1c1ccc(Cl)cc1 (configuration not stated),-17.9% (inactive)
24,CCc1ccc(C2=CC(c3cc(Br)ccc3F)n3ncnc3N2)cc1 (configuration not stated),44.7% (inactive)
25,CC(C)c1cc(Nc2cccc(O)c2)cc(C(C)C)c1O,2% (inactive)

row,SMILES,cytotoxicity
1,CCCNC(=O)C1CCN(c2ccc(S(=O)(=O)N3CCOCC3)cc2Cl)CC1,-9.5% (inactive)
2,CS(=O)(=O)c1nc(-c2ccccc2)cc(C(F)(F)F)n1,59.4% (active)
3,CC1=CC(C)(C)N(C(=O)CN2C(=O)c3ccccc3C2=O)c2ccccc21,12.7% (inactive)
4,CN(C(=O)c1cc2n(n1)C(C(F)(F)F)CC(c1ccco1)N2)c1ccc(OC(F)(F)F)cc1 (configuration not stated),-1.6% (inactive)
5,O=C(N1CCOCC1)C12CC3CC(C1)CC(C(=O)N1CCOCC1)(C3)C2,-17.8% (inactive)
6,CCOc1ccc(C2=Nn3c(nnc3-c3ccc(OC)cc3)SC2)cc1,38% (inactive)
7,CCn1c(SCC(=O)c2ccc(NS(=O)(=O)c3ccccc3)cc2)nnc1-c1cccs1,-0.1% (inactive)
8,Cc1ccc(S(=O)(=O)O/N=C2\CCCc3ccccc32)cc1,9.9% (inactive)
9,Cn1c(=O)c2c(nc(SCCCC#N)n2Cc2c(F)cccc2Cl)n(C)c1=O,1.4% (inactive)
10,COc1ccc(CC(=O)c2ccccc2C(=O)O)cc1,-0.2% (inactive)
11,Cc1nnc(SCC(=O)Nc2ccc3c(c2)OCO3)o1,12.7% (inactive)
12,NC(=O)c1nsc(C(=O)N(CC(=O)NCc2ccc3c(c2)OCO3)C2CCCCC2)c1N,-0.4% (inactive)
13,CCc1ccccc1NC(=O)CN1C(=O)C2CCCN2c2ncc(Cl)cc21 (configuration not stated),-1.2% (inactive)
14,CCOc1cccc(N2C(=O)CC(N3CCC(C(N)=O)(N4CCCCC4)CC3)C2=O)c1 (configuration not stated),-6.9% (inactive)
15,Cc1cc(=O)[nH]c(N2CCc3ccccc3C2)n1,1.4% (inactive)
16,CCCCCc1nnc(NC(=O)CS(=O)(=O)Cc2ccccc2)s1,-1.5% (inactive)
17,CCSc1nnc(NC(=O)c2ccc3c(c2)OCO3)s1,55.2% (active)
18,CCn1ncc(C2=NOC(C(=O)NCC(C)C)C2)c1C (configuration not stated),1.4% (inactive)
19,COc1ccc(OC)c(C2CC(=O)c3c([nH]c(C(=O)OCC4CCCO4)c3C)C2)c1 (configuration not stated),-5.3% (inactive)
20,CCOC(=O)c1ccc(N=CC2=C(O)CC(c3ccco3)CC2=O)cc1 (configuration not stated),-1.5% (inactive)
21,CCCCCC(=O)OC(CN1CCCCC1)CN1CCCC1=O (configuration not stated),6.6% (inactive)
22,CCCS(=O)(=O)c1nnnn1-c1cccc(OC)c1,66.7% (active)
23,Cc1ccc(S(=O)(=O)Nc2cccc3cccnc23)cc1,-3% (inactive)
24,COc1ccccc1OCCn1cc(C#N)c2ccccc21,-3.5% (inactive)
25,CCCSc1ccc2nc(NC(=O)OC)[nH]c2c1,40% (inactive)

row,SMILES,cytotoxicity
1,Cc1cc(NC(=O)COC(=O)c2ccc(S(=O)(=O)N3CCCc4ccccc43)cc2)no1,52.4% (active)
2,Nc1nc(NCc2ccccc2)nc(-c2ccccc2)n1,12.3% (inactive)
3,COc1cc(NC(=O)C2CCCO2)c(C(=O)O)cc1OC (configuration not stated),6.7% (inactive)
4,CC1=CC(C)(C)N(C(=O)C(C)N2C(=O)c3ccccc3C2=O)c2ccc(C)cc21 (configuration not stated),5.3% (inactive)
5,Cc1occc1-c1nnc(SCC(=O)c2ccc(F)cc2)n1Cc1ccco1,-0.9% (inactive)
6,CCCCOC(=O)c1ccc(NC(=O)CSc2nncn2C)cc1,61.2% (active)
7,COc1cc(CNc2ccc3c(c2)CCC3)cc(OC)c1O,-2.4% (inactive)
8,CCCOc1ccccc1C1CC(=O)NC2=C1C(=O)CCC2 (configuration not stated),39.4% (inactive)
9,CCOC(=O)N1CCN(c2c(N3CCN(c4ccccn4)CC3)c(=O)c2=O)CC1,-3% (inactive)
10,Cc1cnc(C(=O)Nc2ccc(F)cc2)cn1,-11.7% (inactive)
11,C=CCOC(=O)c1[nH]c2c(c1C)C(=O)CC(c1ccco1)C2 (configuration not stated),67.5% (active)
12,Cc1occc1C(=O)Nc1ccc2c(c1)CCC2,12.8% (inactive)
13,O=C1NCCCC1C(=O)N1CCN(C(=O)C2CCCNC2=O)CC1 (configuration not stated),-7.4% (inactive)
14,Oc1cccc2ccc(Nc3ccccn3)nc12,60.9% (active)
15,COc1ccc(C2CC(=O)N3C(=C2C#N)SCC3(O)c2ccccc2)cc1 (configuration not stated),5.5% (inactive)
16,CCOc1ccc(S(=O)(=O)N2c3ccccc3CC2C)cc1 (configuration not stated),74.1% (active)
17,CC1=C(C)/C(=N/OC(=O)c2cccc([N+](=O)[O-])c2)C=CC1=O,7.5% (inactive)
18,COc1ccccc1CNC(=O)CCS(=O)(=O)c1cccs1,-8.3% (inactive)
19,CCOC(=O)c1ccc(NC(=O)C(CC)(CC)C(=O)OCC)cc1,-4.9% (inactive)
20,COc1ccc(C(=O)c2ccc(N(C)C)cc2)c2ccccc12,63.3% (active)
21,Cc1cc(=O)[nH]c(-n2nc(C)cc2C)n1,-0.8% (inactive)
22,CCn1ncc(C2=NOC(C(=O)Nc3ccc(C)cc3)C2)c1C (configuration not stated),7.8% (inactive)
